Cruzain inh Det – inhibitors of Trypanosoma cruzi cruzain with detergent; 200,000 compounds, 0.43% hits; P25779; Potency, µM, usual class: inhibitors; purified cruzain, Z-FR-AMC fluorescence, 0.01% Triton; AID 1478; note: nearly all actives have a fitted effect of over 40% in size
Target sequence (P25779 123-467 limits assumed): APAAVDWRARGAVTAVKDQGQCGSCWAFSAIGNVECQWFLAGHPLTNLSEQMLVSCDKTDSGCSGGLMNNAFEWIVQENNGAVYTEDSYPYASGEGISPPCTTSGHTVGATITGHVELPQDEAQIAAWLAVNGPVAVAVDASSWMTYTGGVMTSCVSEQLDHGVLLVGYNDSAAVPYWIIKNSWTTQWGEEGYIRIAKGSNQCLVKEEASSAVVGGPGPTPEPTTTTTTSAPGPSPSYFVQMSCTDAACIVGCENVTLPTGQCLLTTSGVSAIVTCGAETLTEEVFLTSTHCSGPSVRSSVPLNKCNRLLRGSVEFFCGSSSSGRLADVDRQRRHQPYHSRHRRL
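Purified cruzain (1.5 nM final) was preincubated with compounds for 15 min at room temperature in 100 mM sodium acetate pH 5.5, 5 mM DTT, 0.01% Triton X-100. Reaction started with 2 uM Z-FR-AMC; AMC fluorescence change over 60 s gave activity.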
Cruzain inh noDet – cruzain (T. cruzi) inhibition without detergent; P25779; purified cruzain, Z-FR-AMC fluorescence, no detergent; Potency, µM, usual class: inhibitors; 200,000 compounds, 2.3% hits; AID 1476; note: nearly all actives have a fitted effect of over 40% in size
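Purified cruzain at 1.5 nM, pre-incubated 15 min with compound at room temperature in 100 mM sodium acetate pH 5.5, 5 mM DTT, 0.00005% Triton X-100. Reaction started with 2 uM Z-FR-AMC; AMC fluorescence increase over 60 s gives rate.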
Numbers stand for hits; - = inactive; ? = inconclusive. In the library only some 2.6% were active in any assay of this set; here they are far more common. Calls come from the whole dose curve; as a rule, active = well fitted curve in the direction sought with a large enough effect; inconclusive = small, poorly fitted or top-dose-only effect, or another doubt; inactive = no such curve, though single readings can be large; an effect the other way counts as inactive or inconclusive.

SMILES	Cruzain inh Det	Cruzain inh noDet
CCc1ccc(C(=O)c2cnc3ccc(F)cc3c2S(=O)(=O)c2ccccc2)cc1	-	-
Cc1ccccc1NC1=C/C(=N\S(=O)(=O)c2cccs2)c2ccccc2C1=O	-	?
Cc1ccc(S(=O)(=O)O[C@H]2CC(C(C)(C)C)CC[C@@H]2c2ccccc2)cc1 (stereo not given in full)	-	-
COc1ccc(-c2cc(-c3ccccc3)nc(SCC(=O)Nc3ncc(C)s3)c2C#N)cc1	-	7.94µM
O=S(=O)(c1ccccc1)N1CCC2(CCCN(c3ccccc3)C2)CC1	-	-
COc1ccc(/C=C/C(=O)c2ccc(Cl)cc2)c(OC)c1	-	-
Cc1ccc(C)c(CN2C(=O)c3ccccc3S(=O)c3ccc(C(=O)NCCc4ccc(Cl)cc4)cc32)c1 (stereo not given)	-	6.3µM
Cc1cccc(C(=O)NC2(C(F)(F)F)N=C(c3ccccc3)N(C3CCCCC3)C2=O)c1 (stereo not given)	-	-
COc1ccccc1/C=C/c1nc2ccccc2n1C(C)C	-	-
Cc1ccc(NC(=O)N2CC3CCCN3c3ccccc32)cc1C (stereo not given)	-	?
Cc1ccc(CNCc2ccc3c(c2)n(C)c(=O)n3C)cc1	-	-
CCOc1ccc(-c2cc3c(=O)n(Cc4nc(-c5ccccc5OCC)oc4C)ccn3n2)cc1Cl	-	-
CC(=O)Nc1cccc(-c2csc(Nc3ccc(C)cn3)n2)c1	-	-
Cc1csc2nc(COC(=O)CNC(=O)c3ccccc3Cl)cc(=O)n12	25µM	20µM
O=C(CN1C(=O)c2ccccc2S1(=O)=O)c1ccccc1	-	-
N#C/C(=C\Nc1ccccc1SC(F)(F)F)c1nc(-c2ccc(F)cc2)cs1	-	-
O=C1N=C(N2CCN(c3ccccc3)CC2)S/C1=C/c1cccs1	-	-
COc1ccccc1N(C(=O)c1cncc(Br)c1)c1nc(-c2ccc(C)cc2)cs1	-	13µM
Cc1nnc(NC(=O)CSc2nccn2-c2cccc(Cl)c2)s1	-	-
Cc1c(C(=O)N/N=C/c2ccc(N(C)C)cc2)[nH]c2ccc(Cl)cc12	-	10µM
COc1cccc(C(=O)COc2ccc3c(C)c(Cc4ccccc4)c(=O)oc3c2C)c1	-	?
Cc1ccccc1Cn1c2ccccc2c2cnn(CC(=O)NCCCc3ccccc3)c(=O)c21	-	-
Cc1cc(S(=O)(=O)Nc2cc3c(cc2Cl)n(C)c(=O)c(=O)n3C)ccc1F	-	-
O=C(O)c1ccncc1.O=C(O)c1ccncc1.[Cl][Pt]([Cl])([Cl])[Cl]	-	-
C/C=C(/CC[C@@H](C)[C@H]1CCC2C3=CC[C@H]4[C@H](C)[C@@H](O)CC[C@]4(C)C3CC[C@@]21C)C(C)C (stereo not given in full)	-	-
SMILES	Cruzain inh Det	Cruzain inh noDet
CCCC[C@@H]1C[C@H]1C(NC(=O)c1cccnc1)c1ccc(-c2ccccc2)cc1 (stereo not given in full)	-	-
O=C(O)CCNCC(=O)O	-	-
CCCCCCSc1nc(N)c2c3c(sc2n1)CCCC3C (stereo not given)	-	-
Cc1ccc(-n2c(SCC(=O)Nc3ccc4c(c3)OCCO4)nc3c([nH]c4ccccc43)c2=O)cc1	-	25µM
CCOC(=O)c1c(NC(=O)C(C)N2CCN(S(=O)(=O)c3cccs3)CC2)sc2c1CCC(C)C2 (stereo not given)	-	7.9µM
COc1cccc(/C=C/c2nc(C#N)c(N3CCC(C(N)=O)CC3)o2)c1	28µM	?
COc1ccccc1C(=O)Nc1nnc(SCC(=O)Nc2ccc3c(c2)oc2ccccc23)s1	-	12.6µM
CC(=O)NC(=S)Nc1ccc(NC(=O)c2cccs2)cc1	-	-
COc1ccc(S(=O)(=O)N(CCO)c2ccccc2CN(C)CC=Cc2ccc(Cl)cc2)cc1	-	?
CCOC(=O)c1ccc2c(c1)N(Cc1ccc(F)cc1Cl)C(=O)c1ccccc1S2	-	-
CC(C)CCNS(=O)(=O)c1ccc(-c2ccc(S(=O)(=O)NCCC(C)C)cc2)cc1	-	10µM
CCOC(=O)c1c(NC(=O)C2CCN(S(=O)(=O)c3cccs3)CC2)sc(C)c1C	-	-
O=C(CSC1=NCCN1)C1COc2ccccc2O1 (stereo not given)	-	1.26µM
NNc1nc(-c2ccccc2)cc(-c2ccccc2O)n1	-	16µM
O=C(NCCc1ccccc1)/C(=C\c1ccc([N+](=O)[O-])cc1)NC(=O)c1ccc(Br)cc1	-	6.3µM
O=C(CCn1c(=O)oc2ccccc21)Nc1nc2ccccc2s1	-	-
Cc1cccc(Nc2c3c(nc4nncn24)CCC3)c1C	-	-
O=C(Nc1nnc(C2CC2)s1)c1ccc(Cl)c(S(=O)(=O)N2CCc3ccccc3C2)c1	-	25.1µM
Cn1ccc2c(OCC(=O)Nc3cc(C(F)(F)F)ccc3Cl)cccc2c1=O	-	-
Nc1nnc(SCC(=O)NCCOc2ccccc2)s1	28µM	?
Cc1ccc(S(=O)(=O)N(C)c2ccc(OCC(=O)Nc3nc(-c4ccccc4)cs3)cc2)cc1	-	7.9µM
Cc1nn(-c2ccccc2)c(N2CCCC2)c1/C=C1\N=C(c2ccc(F)cc2)OC1=O	0.398µM	0.316µM
COc1ccc(-c2cn3nc(SCC(=O)Nc4ccc(C)c(Cl)c4)ccc3n2)cc1	-	-
FC(F)(F)c1cc(NC(=S)NC23CC4CC(CC(C4)C2)C3)cc(C(F)(F)F)c1	-	-
Cc1nc2ccc(S(=O)(=O)N(CC(=O)Nc3ccc(F)cc3F)Cc3ccccc3)cc2s1	-	?
SMILES	Cruzain inh Det	Cruzain inh noDet
Cc1ccc(CNC(=O)CCCCCn2c(=O)c3sccc3n(CC(=O)C(C)(C)C)c2=O)cc1	-	?
CC(=O)c1ccc(NC(=O)c2nn(C)c3c2COc2ccccc2-3)cc1	-	-
COc1ccc(C2CC(=O)c3cc(-c4nc(-c5cccc([N+](=O)[O-])c5)cs4)c(=O)n(-c4ccc(F)cc4)c3C2)cc1 (stereo not given)	-	1µM
N#Cc1c(N)nc(SCC(=O)C23CC4CC(CC(C4)C2)C3)c(C#N)c1-c1ccc(Cl)cc1	-	4µM
O=C(CCn1c(=O)c2cccn2c2cccnc21)N1CCN(c2ccccc2F)CC1	-	-
CCOC(=O)c1cc(-c2ccccc2)sc1N	-	25.1µM
Cc1ccc(NC(=O)C(=O)NCC(c2cccnc2)N2CCN(Cc3ccccc3)CC2)cc1C (stereo not given)	-	-
Cc1ccc(-c2cc(-c3ccccc3)c(C#N)c(SCC(O)CS(=O)(=O)Cc3ccccc3)n2)cc1 (stereo not given)	-	10µM
CCOc1ccccc1/C=C(/NC(=O)c1ccccc1)C(=O)NC(C)c1ccccc1 (stereo not given)	-	-
O=C1c2ccccc2C(=O)N1CC(=O)N1c2ccccc2Sc2ccc(C(F)(F)F)cc21	-	?
Cc1ccc(CNC(=O)CS(=O)CC(=O)O)cc1 (stereo not given)	-	-
Cc1ccccc1-c1noc(CCC(=O)Nc2cccc(C)c2C)n1	-	-
CN(Cc1ccccc1)c1ccc(C(=O)O)cc1[N+](=O)[O-]	-	-
Cc1ccccc1C(=O)Nc1ccc(C(=O)OCc2cc(=O)n3c4c(sc3n2)CCCC4)cc1	-	-
COc1ccc(-c2nc3cnc(Nc4ccccc4)nc3n(Cc3cccs3)c2=O)cc1	-	-
Cc1ccc2nc(COc3ccccc3NC(=O)C(C)(C)C)cc(=O)n2c1	-	-
C=C(C#N)C(=O)OCC	-	-
CC(CNC(=O)c1ccc(CSc2nc3ccncc3n2Cc2cccc(F)c2)cc1)c1ccccc1 (stereo not given)	-	-
C=CC=O	-	-
CC(C)C[C@@H](CC(=O)N[C@H](CC(=O)N[C@@H]1CCCC[C@H]1C(=O)N[C@H](CC(=O)N[C@@H](CCC(=O)O)CC(=O)O)Cc1c[nH]c2ccccc12)C(C)C)NC(=O)[C@@H]1CCCC[C@H]1N	-	?
COc1ccc(CNC(=O)c2ccc3c(c2)N(Cc2ccccc2F)C(=O)c2ccccc2S3(=O)=O)cc1	-	25µM
COc1cccc2c1C(=O)c1c(O)c3c(c(O)c1C2=O)C[C@](O)(/C(C)=N\O)C[C@@H]3O[C@H]1C[C@H](N)[C@@H](O)[C@H](C)O1	-	-

High-throughput results from PubChem BioAssay.
